Test results: PubChem BioAssay AID2384 (Southern Research Specialized Biocontainment Screening …, 2010)
The whole screen tested about 2,300 compounds, of which about 1,100 (48%) were called active. The set was probably picked from earlier hits. Some of the results follow. Measured potencies and affinities stand elsewhere. A number with no mark means an inactive call. How the calls were made is not given here.

Test: S. typhi counter-screen signal inhibition – fluorescence, 4 h, counter-screen for PhoP regulon inhibitor project, dose response (AID 2384)
Settings: S. typhi GFP reporter counter-screen; series mostly up to 150 µM; inhibition: at the top concentration

Row | Structure (SMILES) | inhibition
1 | CC(=O)c1ccc(NC(=S)NC(NC(=O)c2ccco2)C(Cl)(Cl)Cl)cc1 (stereo not given) | 15.3%
2 | Cc1nn(-c2nc3ccccc3[nH]2)c(N)c1-c1ccccc1 | 17.9%
3 | CC(C)SCc1nc2ccccc2[nH]1 | -16.5%
4 | N#CC(C(=O)C12CC3CC(CC(C3)C1)C2)c1nc2ccccc2[nH]1 (stereo not given) | -2.5%
5 | COc1cccc(CNS(=O)(=O)c2ccc3c(c2)NC(=O)CS3)c1 | -0.3%
6 | O=C(O)CC12CC3CC(C1)CC(n1ncc(NCC4CCCO4)c(Cl)c1=O)(C3)C2 (stereo not given) | -22.1%
7 | Cc1ccc(NC2=C(Cl)C(=O)OC2OC(=O)c2ccco2)c(C)c1 (stereo not given) | -8.96%
8 | CN(C)C(CNc1ccc([N+](=O)[O-])cc1C#N)c1ccccc1 (stereo not given) | 32.1%
9 | O=C(NCc1nc2ccccc2[nH]1)c1ccc([N+](=O)[O-])cc1 | 37.4%
10 | COc1ccc(C2=NN3C(C2)c2ccccc2OC3c2cccs2)cc1 (stereo not given) | 10.4%
11 | CCS(=O)(=O)N1CCN(C2CCC(c3ccccc3)CC2)CC1 (stereo not given) | 24.4%
12 | CNS(=O)(=O)c1cc(OC)ccc1OC | -5.88%
13 | NC(=O)c1cc(C(=O)c2cccc(Cl)c2Cl)c[nH]1 | 29.6%
14 | CCOC(=O)COn1c(=O)c(-c2cccs2)[n+]([O-])c2ccccc21 | 4.01%
15 | CCOc1ccc(N2C(=O)S/C(=C\c3ccc(O)c(OC)c3)C2=O)cc1 | -3.62%
16 | c1ccn(-c2ccc(-c3ccn[nH]3)cc2)c1 | -23.6%
17 | CC(=O)Nc1nc(C)c(-c2csc(Nc3ccc(O)cc3)n2)s1 | 36.7%
18 | Cc1cc(C)c[n+](CC(=O)c2ccc(NC(=O)c3ccccc3)cc2)c1 | 29.9%
19 | Cc1cc(NS(=O)(=O)c2ccc(Nc3nc(-c4sc(NC(=O)c5ccccc5)nc4C)cs3)cc2)no1 | -13.7%
20 | CC(C)(C)n1nc2c(c1NC(=O)c1ccccc1)CS(=O)(=O)C2 | 15.3%
21 | Clc1ccc(Cn2cc(Br)cn2)cc1Cl | 12.1%
22 | COC(=O)Cn1c(=O)c(C)nc2ccccc21 | -6.54%
23 | COCCn1nnnc1C(c1cccc(OC)c1OC)N1CCN(C2CCCCC2)CC1 (stereo not given) | -15.4%
24 | COc1cc2[nH]c(=O)n(Cc3ccc(C(=O)N4CCC(N5CCCCC5)CC4)cc3)c(=O)c2cc1OC | -16.4%

Row | Structure (SMILES) | inhibition
25 | O=C1c2cccnc2C(=O)N1c1ccccc1-c1ccccc1 | 14.5%
26 | O=C(c1cccs1)N1CCN(S(=O)(=O)c2ccccc2)CC1 | 11.9%
27 | CC(C)(C)c1ccc(C(=O)NNC(=O)Cc2ccccc2)cc1 | 9.8%
28 | CC(C)(C)n1nc2c(c1NC(=O)c1cccs1)CS(=O)C2 (stereo not given) | 5.52%
29 | CCc1ccccc1NC(=S)N(Cc1cccc(C)c1)c1cccnc1 | -8.36%
30 | N=c1sc2c(n1Cc1ccccc1)CCCC2 | 25.6%
31 | N#Cc1c(-c2ccccc2)ccn(Cc2cccc(Cl)c2)c1=O | 0.97%
32 | Nc1nc2n(n1)C(c1ccco1)CC(c1ccc(Cl)c(Cl)c1)N2 (stereo not given) | -6.04%
33 | Cc1ccc2nc3c(c(N)c2c1)CCN3C | 22.2%
34 | O=C(CSc1nnnn1C1CCCCC1)N1CCCC1 | 3.49%
35 | Cc1cc(C)nc(NS(=O)(=O)c2ccc(N3C(=O)C4CC=C(Cl)CC4C3=O)cc2)n1 (stereo not given) | -4.28%
36 | CCOc1ccccc1NC(=O)Nc1ccncc1 | -8.96%
37 | COC(=O)Cc1ccc(NC(=S)NCc2ccc(Cl)cc2)cc1 | -2.91%
38 | O=S(=O)(Nc1ncccn1)c1ccc(NC(=S)Nc2ccc(Cl)cc2)cc1 | -30.1%
39 | Cc1ccc(NC(=O)C(=O)NCc2ccncc2)cc1 | -0.03%
40 | Fc1cccc(NC(=S)NCc2ccc(Cl)cc2)c1 | -6.29%
41 | CCNC(=S)Nc1cccc(S(=O)(=O)Nc2ccccc2OC)c1 | 8.49%
42 | Cc1ccc(S(=O)(=O)N(Cc2n[nH]c(=S)n2-c2ccccc2)c2ccccc2)cc1 | 2.7%
43 | CCN(C1CCCCC1)S(=O)(=O)c1ccc(OC)c(C)c1 | 15.5%
44 | Cc1cnc(C(=O)Nc2nnc(C)s2)cn1 | 20.5%
45 | O=C(O)C1Cc2ccccc2CN1S(=O)(=O)c1ccc2ccccc2c1 (stereo not given) | -12.1%
46 | CN1CCCN(S(=O)(=O)c2ccc3c(c2)OCCO3)CC1 | -1.35%
47 | O=S(=O)(Nc1cccc(-c2cn3c(n2)SCC3)c1)c1ccc(F)cc1F | 12%
48 | COc1ccc(NC(=O)N(CCc2ccccc2)Cc2cc3c(C)cc(C)cc3[nH]c2=O)cc1 | 4.09%

Row | Structure (SMILES) | inhibition
49 | CCC(CC)C(=O)NCCc1cc2ccc(C)cc2[nH]c1=O | -28.8%
50 | COc1ccc(Cl)cc1-c1n[nH]c(=S)o1 | 27.2%
51 | CC1CC1C(=O)Nc1nc2ccc(S(C)(=O)=O)cc2s1 (stereo not given) | 10.3%
52 | Cc1ccc(N2C(=O)[C@@H]3[C@H](C2=O)[C@H]2C=CC=NN2[C@@H]3C(=O)Nc2ccc(Cl)cc2)cc1 | 0.6%
53 | COc1ccccc1CNC(=O)Cn1c(=O)oc2cc(S(=O)(=O)N3CCCC3)ccc21 | -16.5%
54 | Cc1ccc(NC(=O)c2sccc2C)cc1[N+](=O)[O-] | 4.72%
55 | COc1cccc(NC(=O)COC(=O)Cc2ccccc2[N+](=O)[O-])c1 | -5.35%
56 | O=C(Nc1ccc(Cl)cc1)c1cccs1 | -2.55%
57 | O=C(N/N=C/c1cccc(OCc2ccccc2)c1)c1cccs1 | 31.4%
58 | Cc1ccc(NC2OC(CO)C(O)C(O)C2O)cc1 (stereo not given) | -6.38%
59 | O=C1CC(NC(=O)C(F)(F)F)=NN1c1ccccc1 | 11.9%
60 | Cc1nc2ccc(NC(=O)C(F)(F)F)cc2o1 | 18.3%
61 | NS(=O)(=O)c1cc2c(cc1Cl)NC(Cc1ccccc1)NS2(=O)=O (stereo not given) | 33.1%
62 | CCOc1cc(S(=O)(=O)N2CCN(CC)CC2)ccc1Cl | -11.4%
63 | CCOC(=O)C1CCN(C(=O)CCc2nc3ccccc3[nH]2)CC1 | 15.4%
64 | c1ccc2cc(CSCc3nc4ccccc4[nH]3)ccc2c1 | 35.5%
65 | C#CCOCCOCCOCCNc1nc(N2CCN(C(=O)CCCCCCCCCCNC(=O)[C@H]([C@@H](C)CC)n3cc(CCCCN=C(N)N)nn3)CC2)nc(N2CCN(C(=O)CCCCCCCCCCNC(=O)[C@@H]([C@H](C)O)n3cc(C)nn3)CC2)n1 | -8.39%
66 | C#CCOCCOCCOCCNc1nc(N2CCN(C(=O)CCCCCCCCCCNC(=O)[C@@H](CCSC)n3cc(CCO)nn3)CC2)nc(N2CCN(C(=O)CCCCCCCCCCNC(=O)[C@H]([C@@H](C)CC)n3cc(CCCCCN)nn3)CC2)n1 | 35.6%
67 | c1cc2c(cc1Oc1nc(N3CCOCC3)nc(N3CCOCC3)n1)OCO2 | 9.41%
68 | COc1cc(CNC(=O)CCC(=O)N2C[C@H]3C[C@H](C2)c2cccc(=O)n2C3)cc(OC)c1OC | 7.05%
69 | CC1(C)Cc2c(sc(NC(=O)COc3ccc(Cl)cc3)c2C(N)=O)C(C)(C)N1 | -4.24%
70 | CCC(=O)N(Cc1cc2cc(OC)ccc2[nH]c1=O)c1ccc(C)cc1C | -16.6%
